The values that follow come from PubChem BioAssay (NCI).

Test in all cases: NCI-60 one-dose screen, 48 h (100 = growth as untreated, 0 = no growth, -100 = all killed)
Common to all, as to details: 10 µM unless noted

Assay [1] relates to HT29 colon.
In assay [2] the test system is SNB-75 CNS.
In assay [3] the test system is SNB-19 CNS.
In assay [4] the test system is U251 CNS.
Assay [5] relates to SK-MEL-5 melanoma.
Assay [6] deals with UACC-62 melanoma.
In assay [7] the test system is LOX IMVI melanoma.
Assay [8] relates to SK-MEL-28 melanoma.
The subject of assay [9] is EKVX NSCLC.
Assay [10] concerns SN12C renal.
The subject of assay [11] is UO-31 renal.
Assay [12] deals with TK-10 renal.
The subject of assay [13] is ACHN renal.
Assay [14] relates to CAKI-1 renal.
The subject of assay [15] is A498 renal.
Assay [16] has as its system CCRF-CEM leukemia.
Assay [17] relates to MOLT-4 leukemia.
In assay [18] the test system is SR leukemia.
Assay [19] has as its system SK-MEL-2 melanoma.

This is part of a sample that, as a whole, favours compounds with a hit. Of some 83,000 tested, about 20% had one in any assay.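 48-hour exposure, single concentration, 96-well plates; percent growth endpoint where 0 means no net growth. Active: below 10.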 Unmarked numbers belong to inactive results. Activity calls are given as the source filed them.

Consider `CCCCn1c(Cc2ccc(Cl)cc2)nc2cc(OC)c(OC)cc2c1=O`, for which the growth in [1] was 107%; in [2] it was 104%; in [3], 150%; in [4], 88.5%; in assay [5], 41%; in assay [6] it was 52.5%. Besides, the growth was 79.9% in assay [7]; 116% in [8]; 59.1% in [9]; 83.6% in assay [10]; 54.4% in [11]; 102% in [12]. Further, the growth in assay [13] is 75.8%; in [14] it was 72.5%; in assay [15], 101%; in assay [16] it was -68.8% (active); in [17], -48.7% (active); in [18] it was 59.4%.
In the case of `Cc1cc(CC(=O)O)n(C)c1C(=O)c1ccc(Cl)cc1`, the growth in assay [1] was 109%; in assay [2], 121%; in assay [3], 108%; in [4] it was 99.5%; in assay [5], 98.7%; in [7], 97.9%. Further, the growth is 122% in assay [8]; 115% in assay [19]; 102% in assay [9]; 109% in assay [10]; 104% in [11]; 108% in [12]. In addition, the growth in assay [13] is 101%; in assay [14], 96%; in [15], 123%; in assay [16], 95.6%; in [17], 98.3%; in assay [18], 107%.
Consider `COc1ccc(C2=NNC(c3cc(Cc4ccc(O)c(C5CC(c6ccc(OC)cc6)=NN5)c4)ccc3O)C2)cc1` (centres undefined), for which the growth is 92.2% in assay [1]; 46.6% in [2]; 48.2% in [3]; 24.8% in [4]; 47.4% in assay [5]; 49.2% in assay [6]. Also, the growth in assay [8] was 79.4%; in assay [19], 20.1%; in assay [9], 30.9%; in assay [10] it was 52.1%; in assay [11], -2.57% (active); in assay [12] it was 45.5%. In addition, the growth is 46.3% in [13]; -30.5% (active) in assay [14]; 103% in assay [15]; 11.6% in [16]; 18.4% in assay [17]; 16% in assay [18].
As for `CC12CCC3C(CCC4CC(=O)/C(=C\O)CC43C)C1CCC(=O)O2` (centres undefined), the growth is 108% in assay [1]; 97.5% in assay [2]; 119% in assay [3]; 100% in assay [4]; 113% in assay [5]; 109% in assay [6]. In addition, the growth in assay [8] was 114%; in assay [19], 121%; in assay [9], 106%; in assay [10] it was 107%; in assay [11], 55.9%; in assay [12], 115%. For the same compound, the growth in assay [13] is 109%; in assay [14], 105%; in [15], 115%; in assay [17] it was 106%.
Regarding `C[n+]1c2ccccc2c(Nc2ccc(N3CCCCC3)cc2)c2[nH]c3ccccc3c21`, the growth in [1] was -85% (active); in [2], -94% (active); in [3] it was -89.8% (active); in assay [4] it was -98% (active); in assay [5], -98.3% (active); in [6], -97.8% (active). The growth in assay [7] is -86.2% (active); in [8], -98.9% (active); in assay [9], -56.1% (active); in assay [10], -82.7% (active); in assay [11], -97.5% (active); in [12], -79.4% (active). The growth in assay [13] was -96.2% (active); in [14], -96.8% (active); in [15], -88.3% (active); in assay [17], -63.4% (active); in [18] it was -70.1% (active).
In the case of `Fc1ccc(-c2nc(Nc3ccc(-c4nc5ccccc5[nH]4)cc3)nc(N3CCOCC3)n2)cc1`, the growth was -78.6% (active) in assay [1]; -92.6% (active) in assay [2]; -81.2% (active) in assay [3]; -93% (active) in [4]; -97.6% (active) in assay [5]; -93% (active) in assay [7]. Further, the growth was -84.7% (active) in assay [8]; -91.3% (active) in assay [9]; -79.5% (active) in [10]; -87.6% (active) in assay [11]; -94.4% (active) in [12]; -90.6% (active) in [13]. Also, the growth is -93.6% (active) in [14]; -81.5% (active) in assay [15]; -91.5% (active) in [16]; -91.6% (active) in assay [17]; -83.3% (active) in assay [18].
As to `COc1cc(C2NC(c3ccc(Cl)cc3)C(C)C(=NC(=O)c3cnccn3)C2C)cc(OC)c1OC` (centres undefined), the growth in assay [1] was 67.8%; in assay [2], 90.9%; in assay [3], 86.7%; in assay [4], 77.9%; in assay [5] it was 82.3%; in assay [6], 101%. Besides, the growth is 110% in assay [8]; 97.3% in assay [19]; 99.3% in [9]; 107% in [10]; 83% in assay [11]; 103% in [12]. The growth was 102% in assay [13]; 84.7% in assay [14]; 112% in assay [15]; 92.4% in [16]; 85.3% in assay [17]; 106% in assay [18].
As to `CCn1c2ccccc2c2ccc(C(C)=O)cc21`, the growth in assay [1] is 95.9%; in assay [2] it was 94.9%; in [3] it was 106%; in [4], 101%; in assay [5], 94.4%; in assay [6] it was 97.9%. Further, the growth in assay [8] was 106%; in assay [9], 99.2%; in [10], 114%; in assay [11] it was 106%; in assay [12], 105%; in [13], 98.1%. Besides, the growth in [14] was 94.1%; in assay [15], 83.8%; in [17] it was 96.8%; in assay [18], 97.8%.
Turning to `COc1ccc(OC)c(/C=C/c2nc(=S)n(-c3ccc(Cl)cc3)[nH]2)c1`, the growth in assay [1] is 65.4%; in assay [2] it was 42.5%; in [3], 51.2%; in assay [4], 53.3%; in assay [5], 32.5%; in assay [6] it was 42.8%. Moreover, the growth in [8] is 72.7%; in assay [19] it was 71.2%; in assay [9], 75.2%; in assay [10], 66.2%; in assay [11], 47.1%; in assay [12] it was 88.8%. Further, the growth in assay [13] was 71.2%; in [16], 60.6%; in assay [17], 52.8%; in [18] it was 38.3%.
